# Laboratory results: PubChem BioAssay
# Test system: Noggin (protein binding on small-molecule microarray)
# Assay: small molecules binding Noggin protein – biochemical, 635/667 nm fluorescence, primary screen (AID 1095);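 further: score merges 667 nm feature fluorescence with signal to noise over triplicate slides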
# Settings: 635 nm fluorescence, higher = more signal
row,SMILES,composite z-score
1,[N-]=[N+]=Nc1ccccc1[C@H]1OC(c2ccc(OCCCO)cc2)=N[C@@]1(Cc1ccccc1)C(=O)N1CCCCC1,0.94
2,CCCNC(=O)[C@@]1(c2ccc([N+](=O)[O-])cc2)CC(=O)N(C2CCCCC2)[C@@H]1c1ccc(CO)cc1,1.65
3,CN1C(=O)C2C=CC(C(O)c3ccccn3)N(N(c3ccccc3)c3ccccc3)C2C1=O (stereo unspecified),-0.112
4,COCCOC(=O)N1C(=O)[C@@]2(c3cc(C#CC4=CCCCC4)ccc31)[C@H](c1ccc(O)cc1)N1[C@H](c3ccccc3)[C@H](c3ccccc3)OC(=O)[C@H]1[C@@H]2C(=O)N1CCN(c2ncccn2)CC1,-1.1
5,C[N+](C)(C)CCCCCCNC(=O)[C@H]1C[C@H]2C(=O)N[C@@H](Cc3ccccc3)C(=O)N2[C@H]1c1ccc(O)cc1,1.18
6,O=C1NC(=O)C2C1C=CC(C(O)c1cccc3ccccc13)N2Nc1ccc(Cl)cc1Cl (stereo unspecified),-0.339
7,COC(=O)[C@@]1(Cc2ccc(F)cc2)[C@H]2c3cc(C(=O)N4CCCC4)n(CCc4ccc(O)c(O)c4)c3C[C@H]2CN1C(=O)c1ccccc1,-0.97
8,O=C(CS)NCCCCCCNC(=O)[C@H]1C[C@H]2C(=O)N[C@@H](Cc3ccccc3)C(=O)N2[C@H]1c1ccc(O)cc1,0.405
9,C#CCN([C@@H](Cc1ccc(O)cc1)C(=O)OC)[C@@H](/C=C/C1CC1)[C@H](O)Cc1ccccc1,0.0698
10,CCOC(=O)c1ccc(NC(=O)O[C@H]2[C@H](OC(=O)Nc3ccc4c(c3)OCO4)[C@@H](OC(=O)Nc3ccc4c(c3)OCO4)[C@@H](OC)O[C@@H]2CO)cc1,1.07
11,O=c1n(-c2ccccc2)c(=O)n2n1CC(COc1ccccc1)=C([C@H](O)CCc1ccccc1)[C@@H]2CO,0.701
12,COc1ccc([Si](C)(C)[C@@H]2[C@@H](CC(=O)N3Cc4ccccc4C[C@H]3CO)O[C@]3(C(=O)N(Cc4cccc(N5C(=O)c6cccc7cccc5c67)c4)c4ccccc43)[C@H]2C)cc1,1.08
13,CN(C)C(=O)[C@]1(CCS(=O)(=O)c2ccccc2)N=C(c2ccc(OCCCO)cc2)O[C@@H]1c1ccccc1N=[N+]=[N-],1.42
14,COC(=O)[C@@]1(Cc2ccc(OC)cc2)[C@H]2c3cc(C(=O)N4CCCC4)n(Cc4c(-c5ccccc5)noc4C)c3C[C@H]2CN1C(=O)c1ccccc1,0.658
15,O=C1O[C@H](c2ccccc2)[C@H](c2ccccc2)N2[C@H]1[C@@H](C(=O)O)[C@]1(C(=O)Nc3ccc(C#CC4=CCCCC4)cc31)[C@H]2c1ccc(O)cc1,0.653
16,COc1cc2c(cc1OC)CN(C(=O)[C@@H]1[C@H]3C(=O)O[C@H](c4ccccc4)[C@H](c4ccccc4)N3[C@H](c3ccc(OCCO)cc3)[C@@]13C(=O)Nc1ccccc13)CC2,1.32
17,COC(=O)[C@@]1(Cc2ccccc2)[C@H]2c3cc(C(=O)N(C)C)n(CCN4CNCC4=O)c3C[C@H]2CN1C(=O)c1ccccc1,-0.652
18,CN(C)c1ccc(C(O)C2C=CC3C(=O)N(c4ccccc4)C(=O)C3N2Nc2ccc([N+](=O)[O-])cc2)cc1 (stereo unspecified),0.037

row,SMILES,composite z-score
1,C=C(C)c1cc2c(c(CCCCCC)n1)[Si](C(C)C)(C(C)C)OC2,-0.714
2,O=C1O[C@@H](c2ccccc2)[C@@H](c2ccccc2)N2[C@@H](c3ccc(O)cc3)[C@]3(C(=O)Nc4ccc(C#CC5(O)CCCCCC5)cc43)[C@@H](C(=O)NC[C@H](O)c3ccccc3)[C@H]12,-0.0578
3,COCCCNC(=O)[C@@]1(Cc2ccccc2N=[N+]=[N-])N=C(c2ccc(OCCCO)cc2)O[C@H]1c1ccccc1,0.923
4,O=C1O[C@H](c2ccccc2)[C@H](c2ccccc2)N2[C@H]1[C@@H](C(=O)Nc1nc3ccccc3s1)[C@]1(C(=O)Nc3ccc(C#CCCO)cc31)[C@H]2c1ccc(O)cc1,0.744
5,COC(=O)[C@@]1(Cc2ccccc2)[C@H]2c3cc(C(=O)N(C)C)n(CCc4ccc(O)c(OC)c4)c3C[C@H]2CN1C(=O)c1ccccc1,0.374
6,O=C1OCC=C[C@H]2OC34C=CCN(c5ccc(Cl)cc5)C(=O)[C@H]3N(CCO)C(=O)[C@@H]4[C@@H]12 (stereo partly specified),-2.04
7,CC(C)Cc1ccc(CN2CC[C@@H](NC(=O)Nc3ccccc3)C2)cc1,-0.0751
8,C=CCC(OC(C)=O)[C@@H]1[C@@H](N(Cc2cc3ccccc3o2)C(=O)c2ccc(-c3ccccc3)cc2)c2cc(OCCCO)ccc2N1C(=O)c1ccc2ccccc2c1 (stereo partly specified),0.228
9,Cc1ccc(S[C@]2(C(=O)O)CC(=O)N(Cc3ccccc3Cl)[C@@H]2c2ccc(CO)cc2I)cc1,-0.678
10,COCCCNC(=O)[C@@]1(Sc2ccc(C)cc2)CC(=O)N(C2CCCCC2)[C@@H]1c1ccc(CO)cc1,-0.804
11,COCC1=C2[C@@H](CCc3ccccc3)OB(O)C[C@@H]2[C@@H]2C(=O)C=CC(=O)[C@@H]2C1,0.883
12,COc1ccc([Si](C)(C)[C@@H]2[C@@H](CCn3cc([C@H](O)c4ccccc4)nn3)O[C@]3(C(=O)N(Cc4ccc(N5CCC5=O)cc4)c4ccccc43)[C@H]2C)cc1,1.13
13,CCOc1cc(C(O)C2C=CC3C(=O)N(C)C(=O)C3N2Nc2ccccc2)ccc1O (stereo unspecified),-0.386
14,C=C(C(=O)CC[C@@H](OC(C)=O)c1ccc(CO)o1)C(C)C,1.28
15,CC(=O)NCCCC[C@@H]1NC(=O)[C@@H]2C[C@H](C(=O)NCCCC[N+](C)(C)C)[C@H](c3ccc(O)cc3)N2C1=O,1.36
16,CCOC(=O)C1CCCCN1 (stereo unspecified),0.458
17,C=CCOC(=O)[C@H]1[C@@H]2C(=O)O[C@@H](c3ccccc3)[C@@H](c3ccccc3)N2[C@@H](c2ccc(OCCOC(=O)[C@@H]3C[C@@H]4C(=O)N[C@@H](CCCCN(C)C)C(=O)N4[C@@H]3c3ccc(O)cc3)cc2)[C@]12C(=O)Nc1ccccc12,1.7
18,CCCC[C@@H]1C[C@H]1[C@@H](NC(=O)c1cccs1)c1ccc(C(F)(F)F)cc1,-0.345
